Screening data from PubChem BioAssay.
Shown are actives, neighbours in structure and some others; about 6.9% of the full set was active somewhere.
Vif-A3F inh: Vif-A3F binding inhibition. HeLa A3F-eYFP + Vif (tagged APOBEC3F with the HIV-1 protein that degrades it), YFP fluorescence increase. Potency, µM (titrated, usually from 46.1 µM). actives 0.2% (n = 390,000); further: nearly all actives have a fitted effect of over 65% in size
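HeLa cells stably expressing Vif plus C-terminally eYFP-tagged A3F were seeded, incubated overnight at 37 deg C, dosed with compound, incubated overnight again at 37 deg C. Yellow fluorescence (Ex 488/Em 500-530) reported blocked Vif-mediated A3F-eYFP degradation.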
MCF10A rereplic: induces DNA re-replication in MCF 10a normal breast cells. MCF 10A DNA re-replication, Hoechst nuclear intensity, 48 h. Potency, µM (titrated, usually from 46.1 µM), most hits filed as activators. actives 2.9% (n = 350,000). AID 624296; further: nearly all actives have a fitted effect of over 50% in size
SW480 rereplic: induces DNA re-replication in SW480 colon adenocarcinoma cells; SW480 DNA re-replication, Hoechst DNA content imaging, 48 h; AID 624297; Potency, µM (highest dose often 46.1 µM), most hits filed as activators; actives 1.8% (n = 340,000); further: nearly all actives have a fitted effect of over 55% in size
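Image-based read-out: total Hoechst fluorescence of nuclei (405 nm excitation, 500-530 nm emission), with hits raising the fraction of high-intensity nuclei. SW480 colon cells incubated 48 hr with compounds at 37 C.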
Giardia kill: Giardia lamblia killing | Giardia lamblia trophozoite viability | activity change, % at 7.66 µM, hits read low | actives 0.15% (n = 340,000); in the data active means activity change below about -80%; inconclusive means between about -30% and that limit;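 further: parasites exposed to compound for two days anaerobically before the ATP read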
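Killing of trophozoites was scored by loss of ATP luminescence after a 48 hrs anaerobic exposure to compounds at 37 deg C, using 100 cells per well.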
Vif-A3G inh: Vif-A3G binding inhibition; HeLa A3G-eYFP + Vif (tagged APOBEC3G with the HIV-1 protein that degrades it), YFP fluorescence, overnight; Q9HC16; actives 0.076% (n = 410,000); Potency, µM (doses to about 46.1 µM), most hits filed as inhibitors; further: nearly all actives have a fitted effect of over 60% in size
Target sequence (Q9HC16 whole entry, looked up): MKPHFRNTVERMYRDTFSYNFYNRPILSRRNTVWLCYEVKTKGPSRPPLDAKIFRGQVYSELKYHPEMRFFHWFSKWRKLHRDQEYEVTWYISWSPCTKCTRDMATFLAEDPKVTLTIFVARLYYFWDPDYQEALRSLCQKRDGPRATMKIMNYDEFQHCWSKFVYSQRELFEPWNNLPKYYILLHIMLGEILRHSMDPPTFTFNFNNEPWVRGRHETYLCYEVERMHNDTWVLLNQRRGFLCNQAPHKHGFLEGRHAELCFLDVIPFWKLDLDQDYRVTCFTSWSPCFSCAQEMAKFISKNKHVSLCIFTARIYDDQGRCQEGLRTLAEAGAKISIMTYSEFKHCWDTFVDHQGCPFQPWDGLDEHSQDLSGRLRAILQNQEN
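HeLa cells stably expressing Vif and C-terminally eYFP-tagged A3G, seeded overnight at 37 deg C, then exposed to compound by pintool overnight at 37 deg C. Rise in yellow fluorescence (Ex 488/Em 500-530, Acumen) marks blocked Vif-driven A3G degradation.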
IL1B secr inh: inflammasome signaling inhibition, IL-1 beta readout. THP-1 LPS/ATP IL-1B secretion, AlphaLISA, 16 h; stronger effect = lower value. activity change, % at 57.5 µM. actives 4.7% (n = 360,000). AID 743279; in the data active means activity change below about -50%; inconclusive means mostly about -30% to -49%
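THP-1 cells pretreated 1 hr with compounds (up to 57.5 uM final), then stimulated with LPS (250 ng/mL final) plus ATP (1.25 mM final); secreted IL-1B measured by AlphaLISA after 16 hr, decreased signal indicating inhibition.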
Numbers stand for hits; 0 = inactive; ? = inconclusive; - = not tested or not shown; [ ] = remark or other dose. Unless noted, the call rests on the fitted dose curve; in most records, active means well fitted curve in the direction sought with a large enough effect; inconclusive means small, poorly fitted or top-dose-only effect, or another doubt; inactive means no such curve, though single readings can be large; an effect the other way counts as inactive or inconclusive.

SMILES	Vif-A3F inh	MCF10A rereplic	SW480 rereplic	Giardia kill	Vif-A3G inh	IL1B secr inh
CCn1ncc(C2=NOC(C(=O)NCc3ccccc3)C2)c1C (centres undefined)	0	4.6µM	3.7µM	0	?	0
COc1ccccc1OCCN(C#N)c1nc(N(C)C)nc(N(C)C)n1	0	0	0	0	0	-77
COc1ccc(Cl)cc1-c1nc(SCC(=O)NC2CC2)n[nH]1	?	?	0	0	0	0
CCN(CC)c1ccc(/C=C/c2ccc3ccccc3n2)cc1	-	-	-	-	0	-
COc1ccc(S(=O)(=O)N2CCCc3ccccc32)cc1[N+](=O)[O-]	0	4.1µM	21µM	0	?	0
Cc1cccc(-c2ncc(CN3CCN(C4CCCC4)C(CCO)C3)cn2)c1 (centres undefined)	0	0	?	0	0	0
Cc1ccc(COc2cccc3c2CCN(Cc2ccc(F)cc2)C3=O)cc1	0	0	0	0	0	?
COc1cc(OC)c2c(-c3cccc(-c4ccc(C#N)cc4)c3)cc(=O)oc2c1	0	?	?	0	?	0
COc1cccc(CN(C)c2nc(-c3cccs3)nc3ccccc23)c1	0	?	?	0	0	0
COC(=O)[C@]12CCCCC=C1N(Cc1ccccc1)C(=O)[C@H](CC(=O)N1CCN(C(=O)c3ccco3)CC1)C2	-	-	-	-	-	0
CC(O)CNCCCOc1cccc(Oc2ccccc2)c1 (centres undefined)	0	?	0[1.84 µM]	0	0	-56
CCOc1ccc(NC(=O)CCc2nnc3n(C)c(=O)c4sccc4n23)cc1	0	-	-	-	0	-
CCN(CC)CCNc1ccc(CO)c2oc3cc(Cl)ccc3c(=O)c12	?	-	-	-	0	0
CCOc1ccc(CN(C(=O)c2oc3cc(C)ccc3c2C)C2CCS(=O)(=O)C2)cc1 (centres undefined)	0	15µM	21µM	0	0	0
CCOc1ccc(CCNC(=O)c2cnc3sc(N4CCC(C)CC4)nn3c2=O)cc1	0	-	-	-	0	-
COc1cc(/C=C/C(=O)OC(C)C(=O)Nc2ccc(Cl)cn2)ccc1OC(F)F (centres undefined)	0	0	0	0	0	-52
O=C(NCCN1CCN(c2ccccc2)CC1)c1cccn2c(=O)c3cc(Cl)ccc3nc12	?	4.1µM	0	0	0	0
COc1ccc2c(Cl)c(C(=O)N/N=C/c3ccc4c(c3)OCO4)sc2c1	?	?	?	0	0	0
CC(CCC(=O)NN)C1CCC2C3CCC4CC(O)CCC4(C)C3CCC12C (centres undefined)	0	?	0	0	0	0
COc1ccc(Nc2nc3ccccc3s2)cc1	0	0	0	0	0	0
Cc1ccc(C)c(NC(=O)C(CC(C)C)N2Cc3ccccc3C2=O)c1 (centres undefined)	0	-	-	-	0	-
Cc1ccc(Sc2ccc(N3CCCC(C(=O)Nc4ccc(F)c(Cl)c4)C3)nn2)cc1 (centres undefined)	0	-	-	-	0	-
NC(c1ccccc1)c1csc(Nc2cc(Oc3ccccc3)ncn2)n1 (centres undefined)	-	-	-	-	0	-77
Cc1cccc(N2CCN(C(=O)c3ccc4c(c3)CCN4S(C)(=O)=O)CC2)c1C	0	0	0	0	0	-51
CC(C)(C)OC(=O)N1CCN(/[N+]([O-])=N/Oc2ccc([N+](=O)[O-])cc2[N+](=O)[O-])CC1	-	-	-	-	0	-
SMILES	Vif-A3F inh	MCF10A rereplic	SW480 rereplic	Giardia kill	Vif-A3G inh	IL1B secr inh
CCOC(=O)c1sc2nc(CC(=O)OC)nc(NCc3ccco3)c2c1C	0	0	0	0	?	0
COc1ccc(-c2[nH]ncc2CN2CCCC(C(=O)c3ccc(OC)cc3OC)C2)cc1 (centres undefined)	0	0	0	0	0	?
CC(C)c1ccc(-c2cc(C(=O)N3N=C(C(F)F)CC3(O)C(F)F)c3ccccc3n2)cc1 (centres undefined)	0	4.5µM	?	0	0	-56
COC(=O)/C=C/c1cc(F)ccc1S(=O)(=O)Nc1ccccc1	-	-	-	-	0	-
CCOC(=O)COc1ccc(Br)cc1/C=C/c1[nH]c(=O)[nH]c(=O)c1[N+](=O)[O-]	0	?	?	0	?	-63.2
CC(Oc1ccc(Br)cc1)C(=O)Nc1cc(Cl)ccc1N1CCN(C)CC1 (centres undefined)	0	?	?	0	0	-86
OC1(C2(O)CC(c3ccccc3)ON2)CCCCC1 (centres undefined)	0	?	?	0	0	-69
CCc1nnc(NC(=O)c2nc(S(=O)(=O)Cc3cccc(C)c3)ncc2Cl)s1	0	?	5.8µM	0	?	-102.1
